# Measurements taken from PubChem BioAssay (NCI).
# This is part of a sample that, as a whole, favours compounds with a hit. Of some 83,000 tested, about 20% had one in any assay.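 Cells were grown in 96-well plates and exposed to the test compound at a single concentration for 48 hours; results are reported as percent growth, with values below 10 considered active.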 Values without a mark were called inactive. Activity calls are given as the source filed them.
# What was measured:
# Test in all cases: NCI-60 one-dose screen, 48 h (100 = growth as untreated, 0 = no growth, -100 = all killed)
# Conditions in all cases: 10 µM unless noted
# [1] = system: NCI-H23 lung
# [2] = system: NCI-H226 lung
# [3] = system: NCI-H322M lung
# [4] = system: HOP-62 NSCLC
# [5] = system: NCI-H460 lung
# [6] = system: A549/ATCC NSCLC
# [7] = system: 786-0 renal
# [8] = system: COLO 205 colon
# [9] = system: DU-145 prostate
# [10] = system: K-562 leukemia
# [11] = system: MALME-3M melanoma
# [12] = system: MDA-MB-231 breast
# [13] = system: RXF 393 renal
# [14] = system: SF-268 CNS
# [15] = system: SF-295 CNS
# [16] = system: SF-539 CNS
# [17] = system: UACC-257 melanoma
# [18] = system: M14 melanoma
SMILES,growth [1],growth [2],growth [3],growth [4],growth [5],growth [6],growth [7],growth [8],growth [9],growth [10],growth [11],growth [12],growth [13],growth [14],growth [15],growth [16],growth [17],growth [18]
CC1CCCCC[N+]12CCCC2 (stereo not drawn),111%,93.6%,96.4%,103%,113%,103%,96.8%,108%,105%,107%,100%,99%,92%,109%,92.2%,104%,104%,102%
CC(=O)N1CCN(CCNC(=O)n2cc(-c3ccncc3)c(-c3cc(O)cc(Cl)c3)n2)CC1,99.7%,102%,106%,94.2%,89%,102%,67.8%,86.8%,89.5%,53.5%,31.9%,82.5%,65.2%,96%,80.5%,71.6%,-34% (active),5.16% (active)
COc1ccc2c(c1)cn1c3ccc(O)cc3[nH]c(=O)c21,23.3%,45.9%,41.1%,25.8%,-52.4% (active),26.8%,22.9%,4.21% (active),15.4%,-5.1% (active),62.5%,25.5%,-3.01% (active),16.9%,22.5%,-4.58% (active),51.4%,14.7%
Cc1cc2cn3c4ccc(O)cc4[nH]c(=O)c3c2cc1C,25.3%,54.3%,-8.89% (active),11.7%,-81.9% (active),3.2% (active),19.1%,-63.3% (active),3.48% (active),-36.8% (active),16.4%,-11.1% (active),38.1%,15.4%,9.25% (active),12%,46.6%,-19.4% (active)
CCC(C)[C@H](NC(=O)Nc1cc(C(F)(F)F)cc(C(F)(F)F)c1)C(=O)N[C@@H](Cc1cn(C)cn1)C(=O)OC (stereo partly drawn),-83.2% [100 µM] (active),-50.6% [100 µM] (active),-96.8% [100 µM] (active),-99.2% [100 µM] (active),-64.5% [100 µM] (active),-76% [100 µM] (active),-88.4% [100 µM] (active),-83.9% [100 µM] (active),-96.4% [100 µM] (active),-68.3% [100 µM] (active),-86.5% [100 µM] (active),-96.3% [100 µM] (active),-86.6% [100 µM] (active),-87.9% [100 µM] (active),-93.3% [100 µM] (active),-96% [100 µM] (active),-97.5% [100 µM] (active),-89.7% [100 µM] (active)
CN1NC(c2ccccc2)NN(C)C1=O,107%,102%,89.8%,93.6%,109%,101%,102%,105%,122%,89.3%,84.8%,108%,107%,102%,83.5%,106%,–,108%
CC(C)OCC1CO1 (stereo not drawn),110%,101%,100%,102%,97.7%,106%,113%,104%,114%,109%,86.8%,107%,119%,99.9%,78.2%,95.1%,102%,102%
CCCCCCCCCCCCOC(=O)/C=C\C(=O)NC(N)=O,110%,96.8%,111%,101%,93.2%,81.6%,89.9%,111%,95.4%,44.2%,102%,93.5%,69.3%,107%,102%,95.5%,85.2%,93.6%
CC(=O)NCCN,111%,97.5%,108%,108%,109%,96.6%,98.3%,106%,116%,101%,100%,101%,90.1%,108%,101%,94.9%,86.9%,108%
CCC(C)CC(N)O (stereo not drawn),105%,98%,116%,122%,108%,106%,105%,109%,114%,108%,130%,116%,91.8%,108%,99.4%,107%,102%,103%
CC(=O)Nc1nc(C)c(C(=O)N/N=C/N2CCCCC2)s1,108%,103%,123%,-100% (active),110%,104%,114%,114%,137%,137%,119%,111%,112%,111%,127%,99.3%,120%,111%
CCCC[N+](C)(N)CCCC,112%,105%,103%,97.6%,102%,103%,97.1%,122%,111%,103%,107%,108%,115%,112%,94.5%,101%,106%,100%
COC(=O)/C=C1/CCCCC1(C)C(=O)OC (stereo not drawn),109%,102%,105%,105%,107%,101%,96.4%,120%,112%,103%,109%,110%,106%,110%,120%,119%,98.4%,101%
CCOc1ccc(N(C)c2ccc(/C=C/C3=[N+](C)c4ccccc4C3(C)C)cc2)cc1,4.67% (active),54.2%,57%,12.3%,-50% (active),9.51% (active),2.71% (active),-77% (active),-3.68% (active),8.09% (active),-73.8% (active),-56.2% (active),35.8%,-78.9% (active),-2.2% (active),30.5%,-16.4% (active),6.52% (active)
O=C(/C(Br)=C/c1ccccc1)c1ccccc1,93.3%,110%,107%,80.3%,84.9%,78.6%,-90.5% (active),-70.8% (active),64.1%,-1.65% (active),-36.9% (active),42.6%,-58.2% (active),78.9%,103%,-41.7% (active),-5.24% (active),-95.4% (active)
C=CCC(CCC(CC=C)C(=O)OCC)C(=O)OCC (stereo not drawn),108%,104%,83.3%,103%,105%,106%,98.5%,110%,110%,108%,96.2%,107%,108%,105%,91.9%,105%,113%,102%
CN(C)CCOC(=O)C(C)(C)C,114%,98%,107%,112%,103%,101%,110%,116%,122%,101%,105%,93.9%,102%,121%,108%,109%,92.5%,98.3%
COc1cccc(NC(=O)NCCNc2nccc(-c3c(-c4ccc(F)cc4)nc4sccn34)n2)c1,89.9%,85.9%,115%,99.4%,58.8%,54.4%,63%,69.3%,76.9%,71.4%,140%,79.4%,88.5%,84.2%,103%,102%,119%,92.6%
